{"source": "PubChem BioAssay (NCI)", "note": "This is part of a sample that, as a whole, favours compounds with a hit. Of some 83,000 tested, about 20% had one in any assay.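 Each cell line was grown in a 96-well plate and treated with one concentration of compound for 48 hours. Values below 10 were considered active.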 Unmarked numbers belong to inactive results. Calls of active or inactive are those of the source."}
{"tested_on": "COLO 205 colon", "assay": "NCI-60 one-dose screen, 48 h (100 = growth as untreated, 0 = no growth, -100 = all killed)", "details": "10 µM unless noted", "protocol": "Cells are grown in 96 well plates and exposed to the test compound for 48 hours. Compounds are tested at a single concentration, which is 10^-5 M for most compounds. The reported endpoint is percent growth (GI% or GIPRCNT), where numbers from 0 - 100% represent growth inhibition, and numbers from -100% - 0 represent cell death. For example, a value of 40 represents 60% growth inhibition. A value of 0 means no net growth occurred over the course of the experiment. A value of -40 indicates 40% of cells at the beginning of the experiment died by the end of the experiment. A value of -100 means all cells are dead at the end of the experiment.\nNCI-60 Human Tumor Cell Lines Screen was performed using the standard one-dose NCI protocol, which is described in more detail at https://dtp.cancer.gov/discovery_development/nci-60/default.htm.\nCompounds with GIPRCNT values below 10 were considered active. Activity score was based on GIPRCNT using the following formula: […]\nScore is 0 for GIPRCNT values of 100 or above, 50 for GIPRCNT values of 0, and 100 for GIPRCNT values of -100."}
{"compound": "O=C(CC1Sc2ccccc2NC1=O)NNc1cccc(Cl)c1Cl", "note": "(stereo not given)", "growth": "82.2%"}
{"compound": "O=CN1N=C(c2ccc(Nc3ccnc4cc(Cl)ccc34)cc2)CC1c1ccc(Cl)cc1", "note": "(stereo not given)", "growth": "12.1%"}
{"compound": "CN(C)CCC(=O)Nc1ccc(-n2cc(-c3cccc(NC(=S)Nc4cccc(-c5cn(-c6ccc(NC(=O)CCN(C)C)cc6)nn5)c4)c3)nn2)cc1", "growth": "99.4%"}
{"compound": "O=C1c2cc3c(cc2-c2c1c1ccc(Cl)cc1c(=O)n2CCCNCCO)OCO3", "growth": "-88.6% (active)"}
{"compound": "C1=C(Cc2ccccc2)n2cnc3ncnc(c32)S1", "growth": "82%"}
{"compound": "FC(F)(F)c1ccc(-c2cnc(-c3nn[nH]n3)nc2NC2CCCCCC2)cc1", "growth": "95% [50 µM]"}
{"compound": "COc1cccc(/C=N\\NC(=O)c2ccncc2)c1O", "growth": "50.1%"}
{"compound": "O=C(COc1cccc(/C=C2\\Oc3ccc4ccccc4c3C2=O)c1)c1ccc(Cl)cc1", "growth": "102%"}
{"compound": "O=C(NCCCl)NCCN1c2nc3ccccc3cc2Sc2cc3ccccc3nc21", "growth": "73.8%"}
{"compound": "CC12CCC3C(=CCc4cc(O)ccc43)C1CCC2=O", "note": "(stereo not given)", "growth": "111%"}
{"compound": "O=C(Oc1cccc2ccccc12)c1ccccc1C(=O)c1ccccc1", "growth": "112%"}
{"compound": "CCOC(=O)c1cnc2c(C)cc(C)cc2c1NCCCN(C)C", "growth": "17.4%"}
{"compound": "O=C1C=CC(=O)N1c1ccccn1", "growth": "112%"}
{"compound": "N/C(=N\\c1nc2ccccc2s1)NC(=O)Nc1ccccc1Cl", "growth": "-44.4% (active)"}
{"compound": "C[C@]12CCC(=O)C=C1CCC1C2[C@@H](O)C[C@@]2(C)C1CC[C@]2(O)C(=O)COC(=O)CCC(=O)O", "note": "(stereo not given in full)", "growth": "110%"}
{"compound": "CCCCCN(CCCCC)CCCNc1c2c(nc3ccc(Cl)cc13)CCCC2", "growth": "-11% (active)"}
{"compound": "Nc1ccccc1C#Cc1ccccc1C#Cc1ccc(OCCCCCCOc2ccc(C#Cc3ccccc3C#Cc3ccccc3N)cc2)cc1", "growth": "96.7%"}
{"compound": "COc1cc(/C=C/c2cc(/C=C/c3ccc(O)c(OC)c3)n(C(=O)c3ccc(Cl)cc3)n2)ccc1O", "growth": "98.7%"}
{"compound": "Clc1ccc2c(c1)C(Br)c1cc(Cl)cc(Cl)c1-2", "note": "(stereo not given)", "growth": "103%"}
{"compound": "CCCCCCC(CC#N)(CCC)CCCC", "note": "(stereo not given)", "growth": "129%"}
{"compound": "OC(c1ccccc1)C(NCc1ccccc1)c1ccccc1", "note": "(stereo not given)", "growth": "116%"}
{"compound": "[N-]=[N+]=NCc1ncc(-c2ccc(C(F)(F)F)cc2)c(NC2CCCCCC2)n1", "growth": "87.2% [50 µM]"}
{"compound": "CC[n+]1c(/C=C/c2ccc(N3CCCC3)cc2)cccc1/C=C/c1ccc(N2CCCC2)cc1", "growth": "-83.1% (active)"}
{"compound": "C=CCN(/C=C/CN(CC=C)CC=C)CC=C", "growth": "107%"}
{"compound": "Cc1cc(Cl)ccc1Nc1nc(C(F)(F)F)ccc1C(=O)N/N=C/c1ccc(Cl)cc1", "growth": "-18.7% (active)"}
{"compound": "O=C(c1ccccc1)c1ccc(Oc2ccc([N+](=O)[O-])cc2[N+](=O)[O-])cc1", "growth": "84%"}
{"compound": "Cc1ccccc1NC(=O)N/C(N)=N/c1nc2ccccc2s1", "growth": "6.68% (active)"}
{"compound": "COc1ccc2c(c1)sc1nc(-c3ccc(N(C)C)cc3)cn12", "growth": "93.7%"}
{"compound": "BrC1CC(Br)c2c1c1c(c3c2C(Br)CC3Br)C(Br)CC1Br", "note": "(stereo not given)", "growth": "105%"}
{"compound": "O=C(N/N=C/c1ccc(Cl)cc1Cl)c1ccccc1Nc1cccc(C(F)(F)F)c1", "growth": "109%"}
{"compound": "NC(=O)c1cc(Cl)ccc1NC(=O)c1ccccc1-c1ccccc1", "growth": "-14.1% (active)"}
{"compound": "CCOC(=O)N1CCC(N=C2CSc3nnc(-c4cc(C(F)(F)F)cc(C(F)(F)F)c4)n3N2)CC1", "growth": "-9.91% (active)"}
{"compound": "OCCN1CCN(CCCN2c3ccccc3Sc3ccc(C(F)(F)F)cc32)CC1", "growth": "-81.9% (active)"}
{"compound": "Clc1ccc(C2=NN(c3ccc(Cl)cc3)C(c3cccc(Nc4ccnc5cc(Cl)ccc45)c3)C2)cc1", "note": "(stereo not given)", "growth": "72.8%"}
{"compound": "COc1ccc(/C=C2\\CCc3ccccc3C2=O)cc1", "growth": "106%"}
{"compound": "C1CCC(C(CC2CCCCN2)C2CCCCC2)CC1", "note": "(stereo not given)", "growth": "-63.6% (active)"}
{"compound": "COc1ccc(OC)c(CCn2cncc2-c2c[nH]c3cc(Br)ccc23)c1", "growth": "7.59% (active)"}
{"compound": "CCSc1nc(-c2cccs2)n2nc(-c3ccco3)cc2n1", "growth": "123%"}
{"compound": "C[C@@H]1C[C@@H]([C@@H](CC2CC(=O)NC(=O)C2)OC(=O)CC(=O)c2ccccc2)C(=O)[C@@H](C)C1", "growth": "10.2%"}
{"compound": "COc1cc(/C=C2\\SC(N3CCCCC3)=NC2=O)ccc1OCCCCCCOc1ccc(/C=C2\\SC(N3CCCCC3)=NC2=O)cc1OC", "growth": "0.374% (active)"}
